# Assay results reported in PubChem BioAssay AID720690 (Broad Institute, 2013).
# Potency and affinity values are given separately. Calls of active or inactive are those of the source.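 The calls were made as follows: active = every repeat run showing a signal drop whose fitted half-maximal concentration is at most twice the top tested concentration; inconclusive = repeat runs disagree, or flat partial drop, or poor fit; inactive = the rest.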
# Test: HEK293T cytotoxicity, dose response, cytotoxicity control for miR-122 modulator project, cell-based, activator set, cherry-pick (AID 720690)
# Details: HEK293T viability, CellTiter-Glo luminescence, 48 h; series mostly up to 26 µM
row,SMILES,outcome
1,CN(C[C@H]1N[C@@H](CO)[C@H]1c1ccc(-c2cccc(F)c2)cc1)C(=O)C1CCC1,inactive
2,N#CCc1c(C#N)c(N)nc(N2CCN(S(=O)(=O)c3ccccc3)CC2)c1C#N,inactive
3,COc1ccc(CC(NC(C)=O)C(=O)N2CCN(C(=O)N(C(C)C)C(C)C)CC2)cc1 (stereo unspecified),inactive
4,C/C=C/c1ccc([C@@H]2[C@@H](CN(C)C(=O)CC)N(C(=O)NC(C)C)[C@H]2CO)cc1,inactive
5,CNC(=O)C[C@H]1CC[C@H]2[C@@H](COc3ccc(NC(=O)C4CC4)cc3C(=O)N2C)O1,inactive
6,COC(=O)C[C@@H]1CC[C@@H]2[C@@H](COc3ccc(NS(=O)(=O)c4ccccc4F)cc3C(=O)N2C)O1,inactive
7,C/C=C/c1ccc([C@H]2[C@@H](CO)N(C(=O)COC)[C@H]2CNC(=O)CC)cc1,inactive
8,C[C@@H]1CN([C@@H](C)CO)S(=O)(=O)c2ccc(/C=C/c3ccccc3)cc2O[C@@H]1CN(C)C(=O)NC1CCCCC1,inactive
9,COc1cccc(NC(=O)N2[C@H](CO)[C@@H](c3ccccc3)[C@H]2CNCC(C)C)c1,inactive
10,CCCc1ccc(S(=O)(=O)NCCc2ccncc2)cc1,inactive
11,CN1CCN(C(=O)C[C@H]2CC[C@@H]3[C@H](COc4ccc(NC(=O)c5cccs5)cc4C(=O)N3C)O2)CC1,inactive
12,CCNC(=O)Nc1ccc2c(c1)C(=O)N(C)[C@H]1CC[C@H](CC(=O)Nc3cccc(F)c3)O[C@@H]1CO2,inactive
13,COC(=O)C[C@H]1CC[C@H]2[C@H](COc3ccc(NS(=O)(=O)c4ccc(F)cc4)cc3C(=O)N2C)O1,inactive
14,C[C@@H]1CN([C@@H](C)CO)S(=O)(=O)c2ccc(C#Cc3ccncc3)cc2O[C@@H]1CN(C)C(=O)Nc1ccc2c(c1)OCO2,inactive
15,CCC(=O)N(C)C[C@H]1Oc2cc(C#Cc3ccccc3)ccc2S(=O)(=O)N([C@@H](C)CO)C[C@H]1C,inactive
16,COc1cc2nc(C3CCC3)n(NC(=O)C3CCCC(OC)C3)c(=O)c2cc1OC (stereo unspecified),inactive
17,CN1C(=O)c2cc(NC(=O)c3cccs3)ccc2OC[C@@H]2O[C@@H](CC(=O)NCC(F)(F)F)CC[C@H]21,inactive
18,Cc1nc(C)c(C(=O)Nc2ccc(Oc3ccccc3)cc2)o1,inactive
19,C/C=C/c1ccc([C@H]2[C@H](CO)N[C@@H]2CN(CC)C(=O)c2cccnc2)cc1,inactive
20,O=C(C1CCOCC1)N1[C@H](CO)[C@H]2c3ccccc3NC[C@H]21,inactive
21,C[C@@H]1CN([C@H](C)CO)C(=O)c2cc(-c3cccc(C#N)c3)cnc2O[C@H]1CN(C)C(=O)C1CCC1,inactive
22,CN(C)C(=O)c1ccc(-c2ccc([C@H]3[C@@H](CO)N4CCCCN(C(=O)C5CCCC5)C[C@@H]34)cc2)cc1,inactive
23,O=C(Nc1ccccc1)N1C[C@@H]2[C@H](c3ccccc31)[C@H](CO)N2Cc1cocn1,inactive
24,COc1ccc(N2CCN(C(=O)CSc3nnc(CNc4ccccc4)o3)CC2)cc1,inactive
25,CCC(=O)Nc1ccc2c(c1)C(=O)N(C)[C@@H]1CC[C@H](CC(=O)NCCN3CCCCC3)O[C@H]1CO2,inactive
26,Cc1ccccc1NC(=O)Nc1ccc2c(c1)C(=O)N(C)[C@@H]1CC[C@H](CC(=O)NCC3CC3)O[C@@H]1CO2,inactive
